MazEF act: activators of E. coli MazEF toxin-antitoxin RNase. FAM/BHQ RNA-DNA oligo cleavage fluorescence, 5 h. activation, % at 20 µM. hit rate 0.32% among 350,000. AID 504720; in the data active = activation above about 50%
Target sequence (P0AE70 whole entry, looked up): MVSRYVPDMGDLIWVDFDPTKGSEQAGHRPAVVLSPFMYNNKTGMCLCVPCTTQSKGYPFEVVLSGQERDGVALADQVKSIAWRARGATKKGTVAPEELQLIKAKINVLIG
CCHF vOTU inh: CCHFV vOTU protease inhibition | Pep-AMC fluorescence | inhibition, % at 11.5 µM | hit rate 0.55% among 370,000 | AID 651958; in the data active = inhibition above about 30%; also: 0% = vehicle wells with enzyme and 100% = no enzyme wells
VHR inh abs: DUSP3 (human) phosphatase inhibition. P51452. recombinant VHR phosphatase, pNPP absorbance. inhibition, % at 13.3 µM. hit rate 0.52% among 290,000; in the data active = inhibition above about 50%
Target sequence (P51452 whole entry, looked up): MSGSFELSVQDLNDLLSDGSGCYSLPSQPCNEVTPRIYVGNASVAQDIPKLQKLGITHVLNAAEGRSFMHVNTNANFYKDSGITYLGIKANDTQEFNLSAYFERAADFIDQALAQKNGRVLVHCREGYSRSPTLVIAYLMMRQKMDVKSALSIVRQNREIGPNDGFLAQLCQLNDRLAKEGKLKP
Yp Topo-I inh: inhibitors of Yersinia pestis topoisomerase I | Y. pestis Topo-I cleavage product accumulation, plate reader | activity, % at 10 µM | hit rate 0.064% among 360,000 | AID 504884; in the data active = activity above about 50%, passing the limit was not always enough
Vc quorum ag: inducers of Vibrio cholerae quorum light production without autoinducers. V. cholerae BH1578 lux reporter, luminescence, 6 h. activation, % at 18.7 µM. hit rate 0.16% among 350,000. AID 588436; in the data active = activation mostly above about 9.7%, no sharp cut-off
PrPC surface inh: inhibitors of human cell surface prion protein PrPC; inhibition, % at 13.8 µM; TR-FRET read-out; P04156; AID 720596; hit rate 0.43% among 370,000; in the data active = inhibition above about 24%; also: 0% = median of the test wells and 100% = reference compound wells
* hit, by the source's call; i = inactive; . = no result given; + = active, no number; ! = repeats disagree. Most compounds without a hit are left out; they make up all but 1.8% or so of the library.

SMILES	MazEF act	CCHF vOTU inh	VHR inh abs	Yp Topo-I inh	Vc quorum ag	PrPC surface inh
CCOC(=O)C1C(=O)C=C(/C=C/c2ccc(N(C)C)cc2)CC1c1ccccc1 (centres undefined)	106*	-5	9	0	0	6
CCCCN1CC(=O)N2[C@@H]3c4cc(Br)ccc4OC[C@@H]3[C@H](C(=O)OCC)[C@]2(C)C1=O	62*	.	.	24	-1	.
O=C(CSc1ncnc2scc(-c3ccc(Cl)cc3)c12)Nc1ccccc1-c1ccccc1	.	2	.	.	.	-2
CNC[C@H](NC[C@@H](NCCCc1ccccc1)c1ccccc1)[C@H](C)O	4	0	21	-6	0	-7
Cc1nn(C)c(C)c1S(=O)(=O)N(CC(=O)NCCCN1CCC(C)CC1)c1ccc(C(C)C)cc1	0	15	56*	3	0	-4
O=C(O)C1CCC(CNCc2ccccc2Cl)CC1 (centres undefined)	2	-7	52*	-9	0	3
O=C(O)CCCC(=O)Nc1ccc(OCc2nc3ccccc3s2)cc1	8	5	57*	6	-2	-1
Cc1ccc(S(=O)(=O)N2CCCN(C(=O)c3cc4ccccc4[nH]3)CC2)cc1	-6	7	50*	14	1	-3
CN(C(=O)c1ccc2c(=O)n3c(nc2c1)CCCCC3)c1ccccc1Cl	5	-11	20	13	-3	-4
O=C(CSc1nnc(COc2ccc(Cl)cc2)o1)N1c2ccccc2CCc2ccccc21	-4	12	22	61*	i	1
CCOC(=O)/C(=N/Nc1ccc(Br)cc1)N1CC(C)OC(C)C1 (centres undefined)	-15	-4	.	10	.	32*
Cc1ccc2c(c1)C1CC(C)(O2)N(c2cccc(C(=O)N3CCN(c4ccccn4)CC3)c2)C(=O)N1 (centres undefined)	7	12	56*	19	0	6
O=C1Nc2ccc(Br)cc2C12NNc1ccccc1O2 (centres undefined)	84*	9	24	-58	i	2
c1ccc(Cc2cnc(N3CCN(Cc4csc5ccccc45)CC3)nc2)cc1	.	-2	.	.	.	6
Cc1ccc(-c2nnc(SCC(=O)Nc3ccc4c(c3)oc3ccccc34)n2C)c(Cl)c1	-7	-2	59*	1	3	5
Cc1ccc(-n2c(SCc3c(Cl)cccc3Cl)nnc2-c2ccco2)cc1	.	6	.	.	.	7
O=C(Nc1cccc(F)c1)OCCCN1CCC2(CCC(c3ccccc3)CC2)C1 (centres undefined)	.	3	.	.	.	-11
CCOC(=O)[C@@]12CN(C(=O)OC(C)(C)C)CC=C1N(Cc1ccc(OC)cc1)C(=O)[C@H]2CC(=O)N1CCN(C(=O)c2ccco2)CC1	.	5	.	.	.	-2
COc1ccccc1NC(=O)CSc1nnc(-c2ccncc2)n1CC1CCCO1 (centres undefined)	-4	-19	6	-1	0	0
c1ccc(Nc2nc(NCC3CCCO3)c3ccccc3n2)cc1 (centres undefined)	26	23	-3	6	-1	20
COc1ccc(C)cc1Nc1n[n+](-c2ccccc2)c(-c2cc([N+](=O)[O-])cc(OC)c2O)s1	445*	.	28	-15	i	.
Cc1nc(N2CCN(C)CC2)c2c(C)c(C(=O)Nc3ccc(F)cc3)sc2n1	-4	15	55*	-4	i	-19
CCCCn1c(O)c(C(CC)=Nc2ccc(OCC)cc2)c(=O)[nH]c1=O	55*	3	4	4	i	1
CCOC(=O)N1CCN(Cc2c(F)cccc2F)CC1	0	-1	8	0	i	-8
CCN1C(=O)/C(=C2/SC(C)=C(C)N2CC)SC1=S	76*	-4	21	-2	-3	0
SMILES	MazEF act	CCHF vOTU inh	VHR inh abs	Yp Topo-I inh	Vc quorum ag	PrPC surface inh
CCCCC(CC)COC(=O)c1ccccc1C(=O)OCC(CC)CCCC (centres undefined)	-3	8	.	61*	-1	-3
O=C(CCS(=O)(=O)c1ccc(Br)cc1)N1CCN(c2ccc(F)cc2)CC1	2	26	50*	30	0	1
C[C@@]12C(=O)N(Cc3ccc(Cl)cc3)CC(=O)N1[C@H]1c3ccccc3OC[C@@H]1[C@@H]2c1ccccc1	-8	11	.	10	0	9
COC(=O)[C@H](Cc1ccccc1)NC(=O)NCc1ccc(S(N)(=O)=O)cc1	6	-13	22	0	0	-1
CCOC(=O)CN1C(=O)S/C(=C/c2ccc(N3CCCCC3)o2)C1=O	31	-2	0	-8	-1	-4
C[C@H]1[C@@H](OC(=O)NCc2ccc(Cl)cc2)CC[C@@]23CCCN2C(=O)CCC[C@@H]13	.	.	.	.	.	-2
Cc1cc(/C=C2\C(=O)NC(=O)N(Cc3ccccc3)C2=O)c(C)n1C1CC1	725*	-3	28	27	-1	-4
C=CCn1c(=N)c(S(=O)(=O)c2ccc(C)c(C)c2)cc2c(=O)n3ccccc3nc21	183*	-1	2	-3	-12	-3
COc1ccc(CN(C)CC2CCCN(CCc3ccc(F)cc3)C2)c(OC)c1OC (centres undefined)	8	-5	60*	-4	-2	-4
O=C(COc1ccc2c(c1)CCC2)NCc1ccc(Cl)cc1	-14	-1	-5	-1	-2	-3
Cc1cc(C(=O)CN2C(=O)c3ccccc3C2=O)c(C)n1Cc1cccs1	68*	-9	4	-5	0	-7
O=C(NCc1ccc(Cl)cc1)C(=O)N/N=C/c1ccc(Br)cc1	6	13	52*	-1	i	6
CCOC(=O)C1CCN(c2nc3ccccc3nc2C(C#N)C(=O)OC(C)C)CC1 (centres undefined)	351*	4	-23	-4	7	4
CCN(Cc1ccc(OC)c(COC)c1)CC1CCCN(CCc2cccc(OC)c2)C1 (centres undefined)	0	12	54*	23	-1	-5
Cc1ccc(C2CC(=O)NC(SCC(=O)Nc3nccs3)=C2C#N)cc1 (centres undefined)	6	2	0	-8	25*	5
Cc1nc2ccccc2n1C1CC(=O)N(N(C)C)C1=O (centres undefined)	-12	8	56*	2	1	5
CC(C)(C)c1ccc(-c2noc(CCC(=O)NC3CC3)n2)cc1	.	.	.	.	.	2
COc1ccc(N2CCN(C(=O)c3ccc(S(=O)(=O)N4CCOCC4)cc3)CC2)cc1	-2	-2	51*	-1	i	-4
C=C(C)CNC(=S)NNC(=O)c1ccc(Br)cc1	6	-25	51*	0	i	-3
O=C(NCc1ccco1)C1CCCN(S(=O)(=O)c2ccc([N+](=O)[O-])cc2)C1 (centres undefined)	.	-5	.	.	.	-14
O=C(CSc1ccccc1)NC1CCCCN(Cc2ccc(Cl)cc2)C1=O (centres undefined)	.	-2	.	.	.	0
Cc1ccc(S(=O)(=O)c2c(N)n(CCCO)c3nc4ccccc4nc23)cc1	-9	-145	21	4	-3	-9
O=C1CN(C(=O)CSc2nc3cc(Cl)ccc3c(=O)n2Cc2ccccc2)c2ccccc2N1	-37	-2	16	71*	0	-8
CCCCCCCCN1C(=O)[C@@H](CC(=O)N2CCC(c3ccccc3)CC2)C[C@@]2(C(=O)OC)C1=C[C@H](C1CCCC1)O[C@@H]2C	.	-2	.	.	.	6
CC1(c2ccc(Cl)cc2)NC(=O)N(CC(=O)N2CCc3ccccc32)C1=O (centres undefined)	1	1	.	5	i	6
CCOC(=O)CNC(=O)N(C)[C@H]1C[C@H]2c3[nH]c4c(-c5cccc(C)c5)cccc4c3CCN2C(=O)[C@H]1[C@H](C)O	.	-25	.	.	.	7

From PubChem BioAssay
